For 15 compounds, inhibition results are on record in ChEMBL document CHEMBL1961873, “Compounds: GSK PKIS; Assays: Nanosyn kinase panel” (2012).

The target of test [1] is 5'-AMP-activated protein kinase catalytic subunit alpha-2 (Homo sapiens) (UniProt P54646). Conditions: at 1 µM.
The target in test [2] is T1, NUAK family SNF1-like kinase 1 (Homo sapiens) (UniProt O60285).
T1 sequence (whole entry): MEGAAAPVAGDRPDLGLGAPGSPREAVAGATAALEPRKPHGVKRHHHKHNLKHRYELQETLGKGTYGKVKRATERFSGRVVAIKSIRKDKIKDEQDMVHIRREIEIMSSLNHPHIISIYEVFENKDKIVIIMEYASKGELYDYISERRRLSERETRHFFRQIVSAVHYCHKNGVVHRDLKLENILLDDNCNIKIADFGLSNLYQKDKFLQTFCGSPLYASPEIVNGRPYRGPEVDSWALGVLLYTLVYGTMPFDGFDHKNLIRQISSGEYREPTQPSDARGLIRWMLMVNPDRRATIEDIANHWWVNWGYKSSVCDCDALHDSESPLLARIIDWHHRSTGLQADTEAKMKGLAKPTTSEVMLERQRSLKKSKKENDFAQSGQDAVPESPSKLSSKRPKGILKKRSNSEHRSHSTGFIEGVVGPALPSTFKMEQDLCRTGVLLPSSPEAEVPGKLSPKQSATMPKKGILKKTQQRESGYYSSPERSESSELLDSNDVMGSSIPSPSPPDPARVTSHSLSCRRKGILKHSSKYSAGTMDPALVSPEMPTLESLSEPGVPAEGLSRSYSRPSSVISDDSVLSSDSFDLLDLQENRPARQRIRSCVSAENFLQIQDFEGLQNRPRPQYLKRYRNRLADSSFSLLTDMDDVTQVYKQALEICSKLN
Conditions: at 0.1 µM.

The target in test [3] is T1, NUAK family SNF1-like kinase 1 (Homo sapiens). To be noted: at 1 µM.
The target in test [4] is T2, Serine/threonine-protein kinase BRSK1 (Homo sapiens) (UniProt Q8TDC3).
T2 sequence (whole entry): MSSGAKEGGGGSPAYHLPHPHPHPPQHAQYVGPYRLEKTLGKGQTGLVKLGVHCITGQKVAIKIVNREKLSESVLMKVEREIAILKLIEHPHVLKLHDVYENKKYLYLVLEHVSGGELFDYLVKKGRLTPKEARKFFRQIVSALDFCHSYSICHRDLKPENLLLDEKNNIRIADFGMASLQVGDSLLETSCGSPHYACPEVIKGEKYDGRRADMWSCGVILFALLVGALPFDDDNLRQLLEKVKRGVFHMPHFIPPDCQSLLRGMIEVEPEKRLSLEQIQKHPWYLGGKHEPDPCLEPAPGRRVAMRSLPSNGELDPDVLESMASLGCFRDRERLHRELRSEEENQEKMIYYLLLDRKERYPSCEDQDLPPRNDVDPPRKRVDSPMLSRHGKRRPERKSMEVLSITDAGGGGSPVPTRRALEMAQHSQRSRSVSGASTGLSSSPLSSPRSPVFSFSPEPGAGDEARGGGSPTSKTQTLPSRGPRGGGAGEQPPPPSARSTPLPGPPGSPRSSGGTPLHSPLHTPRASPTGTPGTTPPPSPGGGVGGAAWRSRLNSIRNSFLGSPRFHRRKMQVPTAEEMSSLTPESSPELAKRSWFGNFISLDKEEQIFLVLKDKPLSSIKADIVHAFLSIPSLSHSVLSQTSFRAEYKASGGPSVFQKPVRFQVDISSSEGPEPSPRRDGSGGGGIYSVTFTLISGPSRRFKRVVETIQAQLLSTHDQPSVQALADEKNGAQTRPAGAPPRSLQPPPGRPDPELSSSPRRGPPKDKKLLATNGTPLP
Conditions: at 0.1 µM.

Test [5] has as its target T2, Serine/threonine-protein kinase BRSK1 (Homo sapiens). Conditions: at 1 µM.
Test [6] deals with T3, Serine/threonine-protein kinase BRSK2 (Homo sapiens) (UniProt Q8IWQ3).
T3 sequence (whole entry): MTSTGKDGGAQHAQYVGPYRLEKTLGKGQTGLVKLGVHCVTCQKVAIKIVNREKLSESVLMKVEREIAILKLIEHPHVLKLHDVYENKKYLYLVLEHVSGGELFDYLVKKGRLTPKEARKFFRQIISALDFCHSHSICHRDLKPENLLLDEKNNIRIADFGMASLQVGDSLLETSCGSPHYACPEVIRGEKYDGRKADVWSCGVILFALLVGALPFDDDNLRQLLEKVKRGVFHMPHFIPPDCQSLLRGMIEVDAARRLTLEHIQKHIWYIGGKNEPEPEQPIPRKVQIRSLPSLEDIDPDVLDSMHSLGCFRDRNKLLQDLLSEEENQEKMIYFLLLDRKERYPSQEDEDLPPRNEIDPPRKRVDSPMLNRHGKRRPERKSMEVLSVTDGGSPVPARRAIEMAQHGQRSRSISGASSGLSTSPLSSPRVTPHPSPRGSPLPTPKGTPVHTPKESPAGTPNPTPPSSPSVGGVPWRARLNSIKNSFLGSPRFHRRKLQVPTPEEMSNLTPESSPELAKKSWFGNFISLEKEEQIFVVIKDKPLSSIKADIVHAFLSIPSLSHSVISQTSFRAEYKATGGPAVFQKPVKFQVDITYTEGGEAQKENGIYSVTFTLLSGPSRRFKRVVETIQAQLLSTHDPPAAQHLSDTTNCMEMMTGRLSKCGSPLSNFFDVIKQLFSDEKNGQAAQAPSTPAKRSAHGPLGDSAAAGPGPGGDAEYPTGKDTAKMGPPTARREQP
Conditions: at 0.1 µM.

Test [7] has as its target T3, Serine/threonine-protein kinase BRSK2 (Homo sapiens). To be noted: at 1 µM.
Test [8] deals with Calcium/calmodulin-dependent protein kinase type 1D (Homo sapiens) (UniProt Q8IU85). To be noted: at 0.1 µM.
Sequence of Calcium/calmodulin-dependent protein kinase type 1D (Homo sapiens) (Q8IU85 whole entry, looked up): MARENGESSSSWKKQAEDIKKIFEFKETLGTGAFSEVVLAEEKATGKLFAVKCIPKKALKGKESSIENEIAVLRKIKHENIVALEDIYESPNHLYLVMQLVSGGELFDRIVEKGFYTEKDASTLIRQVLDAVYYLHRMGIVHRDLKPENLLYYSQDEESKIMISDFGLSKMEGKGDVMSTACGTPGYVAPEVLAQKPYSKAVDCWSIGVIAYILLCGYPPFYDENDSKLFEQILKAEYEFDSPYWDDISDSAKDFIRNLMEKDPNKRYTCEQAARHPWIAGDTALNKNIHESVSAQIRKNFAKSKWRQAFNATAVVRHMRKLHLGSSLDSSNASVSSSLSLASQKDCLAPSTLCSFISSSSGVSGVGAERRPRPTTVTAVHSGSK
For test [9] the target is unchanged. Conditions: at 1 µM.
Test [10] addresses Calcium/calmodulin-dependent protein kinase type II subunit alpha (Homo sapiens) (UniProt Q9UQM7). Conditions: at 0.1 µM.

Where “and” joins values, the source holds several entries; their conditions need not be identical. Equal entries are not always repeated.

Sequence of Calcium/calmodulin-dependent protein kinase type II subunit alpha (Homo sapiens) (Q9UQM7 whole entry): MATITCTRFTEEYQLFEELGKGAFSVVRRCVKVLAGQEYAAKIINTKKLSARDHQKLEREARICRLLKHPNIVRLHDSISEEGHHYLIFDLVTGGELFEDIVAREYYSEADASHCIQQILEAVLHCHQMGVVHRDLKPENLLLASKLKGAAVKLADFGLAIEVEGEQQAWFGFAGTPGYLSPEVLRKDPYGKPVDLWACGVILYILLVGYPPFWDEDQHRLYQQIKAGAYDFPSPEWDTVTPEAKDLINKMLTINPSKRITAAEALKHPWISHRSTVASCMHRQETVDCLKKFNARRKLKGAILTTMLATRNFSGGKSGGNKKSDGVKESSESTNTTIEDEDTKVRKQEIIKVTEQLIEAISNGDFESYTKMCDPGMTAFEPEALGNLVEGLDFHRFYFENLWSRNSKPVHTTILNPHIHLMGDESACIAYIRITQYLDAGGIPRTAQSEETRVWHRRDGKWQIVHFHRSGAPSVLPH
Sequence of 5'-AMP-activated protein kinase catalytic subunit alpha-2 (Homo sapiens) (P54646 whole entry, looked up): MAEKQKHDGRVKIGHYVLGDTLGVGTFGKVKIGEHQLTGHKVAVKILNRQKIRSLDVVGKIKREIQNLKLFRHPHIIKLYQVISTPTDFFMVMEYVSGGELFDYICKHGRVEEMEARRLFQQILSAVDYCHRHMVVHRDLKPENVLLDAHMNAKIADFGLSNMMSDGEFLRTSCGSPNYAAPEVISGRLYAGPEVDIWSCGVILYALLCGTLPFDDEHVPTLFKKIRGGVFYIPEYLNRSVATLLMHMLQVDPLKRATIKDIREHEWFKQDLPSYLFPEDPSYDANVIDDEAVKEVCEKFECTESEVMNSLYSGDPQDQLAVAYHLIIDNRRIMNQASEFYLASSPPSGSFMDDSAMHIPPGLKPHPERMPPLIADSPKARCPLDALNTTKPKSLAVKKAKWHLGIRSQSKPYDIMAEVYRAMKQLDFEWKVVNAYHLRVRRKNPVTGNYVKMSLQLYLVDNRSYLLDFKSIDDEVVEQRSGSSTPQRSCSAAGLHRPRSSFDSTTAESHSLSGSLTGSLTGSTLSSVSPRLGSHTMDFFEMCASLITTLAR

Consider `OCCCNc1nccc(-c2c(-c3ccc(F)cc3)nn3cc(C(F)(F)F)ccc23)n1`, for which the inhibition in test [1] turned out to be 3.17%; in [2], 0.07%; in test [3] it was 3.25%; in [4] it was 1.56%; in test [5], 3.4%; in test [6], 1.44%. In addition, the inhibition was 3.37% in test [7], -0.48% in [8], 3.05% in test [9] and 2.38% in test [10].
`NS(=O)(=O)c1ccc(N/N=C2\C(=O)Nc3ccc(C(=O)NCc4ccncc4)cc32)cc1`: the inhibition in [1] worked out at 34.9%; in [2] it was 18.9%; in test [3] it was 59.5%; in test [4], 6.67%; in test [5], 39.7%; in test [6], 17.2%. Further, the inhibition in [7] was 55.8%; in [8], -0.48%; in test [9], -0.33%; in test [10], 2.84%.
Regarding `CCN1CCC(C(=O)Nc2n[nH]c3nnc(-c4cccc(F)c4F)cc23)CC1`, the inhibition in test [1] is 3.06%; in test [2], 3.72%; in [3], 5.44%; in test [4] it was -0.16%; in test [5] it was 1.41%; in test [6] it was 1.7%. Further, the inhibition in test [7] was 3.77%; in test [8] it was 0.68%; in test [9] it was 0.83%; in test [10], -1.94%.
In the case of `COc1ccccc1-c1cc(/C=C2\C(=O)Nc3ncc(Br)cc32)cc(Br)c1O`, the inhibition in [1] was found to be 7.88%; in test [2], 4.1%; in test [3], 6.09%; in test [4], 4.73%; in test [5], 5.82%; in test [6], 5.97%. Besides, the inhibition in test [7] worked out at 4.72%; in [8] it was 0.1%; in [9], 1.73%; in test [10], 4.16%.
`CCS(=O)(=O)c1ccc(OC)c(Nc2ncc(-c3cccc(F)c3)o2)c1`: the inhibition in [1] was 5.58%; in [2] it was 0.71%; in test [3], 12.5%; in test [4], 1.15%; in [5] it was -0.68%; in [6], 1.63%. The inhibition in [7] is 3.22%; in test [8], 0.89%; in test [9], 2.56%; in [10], 2.75%.
As to `CC1=C(C(=O)Nc2ccc3[nH]ncc3c2)C(c2ccc(F)cc2)N=C(c2ccc(C(F)(F)F)nc2)N1` (stereo not given), the inhibition in test [1] was 4.16%; in test [2], 2.72%; in test [3], -3.57%; in [4], 1.01%; in test [5], 3.19%; in test [6], 0.18%. The inhibition is 5.63% in test [7], 0.25% in test [8], 1.37% in test [9] and 0.55% in test [10].
For the compound `CN1CCC(C(=O)Nc2n[nH]c3nc(-c4ccc(O)cc4)c(Br)cc23)CC1`, the inhibition is 10.2% and 5.07% in test [1]; 2.41% and 0.87% in [2]; 12% and 2.56% in [3]; 5.59% and 6.13% in test [4]; 31.5% and 25.9% in [5]; 6.63% and 3.74% in [6]. Besides, the inhibition was 36.1% and 27.2% in test [7]; 1.98% and 1.28% in test [8]; 15.6% and 15.7% in test [9]; 3.72% and 2.36% in test [10].
For `COc1cc(N2CCN(C(C)C)CC2)ccc1Nc1nc(Nc2cccc3ncccc23)c2cc[nH]c2n1`, the inhibition in [1] is 0.77%; in [2], 13.2%; in test [3], 47.5%; in test [4], -0.07%; in test [5], 0.86%; in [6], -0.35%. Also, the inhibition in test [7] was -0.59%; in test [8] it was 1.82%; in test [9], 17.8%; in test [10], -2.58%.
As for `FC(F)(F)CNc1nccc(-c2cnn3ncccc23)n1`, the inhibition was found to be 2.02% in test [1]; 2.93% in test [2]; 1.68% in test [3]; 1.54% in test [4]; 4.3% in [5]; 3.14% in test [6]. The inhibition in [7] is 5.75%; in test [8] it was 0.18%; in test [9], 0.52%; in test [10] it was 0.49%.
For `Cc1cc(O)cc(C)c1/C=C/c1cncc(C(N)=O)c1`, the inhibition in test [1] stood at 3.4%; in test [2], 0.73%; in test [3], 2.46%; in test [4], 3.32%; in test [5], 15%; in [6], 2.91%. The inhibition in [7] is 9.42%; in test [8] it was 4.14%; in [9] it was 1.23%; in test [10], 7.97%.
On to `N#Cc1ccc2c(-c3ccnc(NC4CC4)n3)c(-c3ccc(F)cc3)nn2c1`, for which the inhibition in test [1] is 1.42%; in test [2] it was -1.39%; in [3] it was -2.95%; in [4], -0.28%; in test [5], -0.2%; in [6], -0.61%. The inhibition was 1.09% in test [7], -0.16% in [8], 0.14% in test [9] and -0.56% in test [10].
As for `NS(=O)(=O)c1cccc(N/C=C2\C(=O)Nc3ccccc32)c1`, the inhibition was 11.2% in [1]; 5.37% in [2]; 35.8% in [3]; 4.66% in [4]; 17.9% in test [5]; 5.23% in test [6]. In addition, the inhibition is 26% in [7], 0.94% in test [8], 3.7% in test [9] and 3.94% in test [10].
Consider `Fc1cccc(COc2ccc(Nc3ncncc3C#Cc3ccccc3)cc2Cl)c1`, for which the inhibition in test [1] is 2.35%; in [2] it was 1.2%; in test [3] it was 3.38%; in test [4], -0.12%; in test [5] it was 3.27%; in test [6] it was 0.86%. The inhibition in [7] was 4.6%; in [8] it was -0.31%; in test [9] it was -0.49%; in [10], 4.42%.
Regarding `CCS(=O)(=O)c1ccc(OC)c(Nc2ncc(-c3cccc(C(C)=O)c3)o2)c1`, the inhibition in test [1] is 3.65%; in [2], 2.25%; in [3], 4.46%; in [4], -0.38%; in test [5] it was 3.68%; in test [6], 1.58%. The inhibition is 4.09% in [7], 0.3% in test [8], -0.69% in test [9] and 2.75% in test [10].
Consider `CN(C)CCNC(=O)Nc1ccc(N(C)c2ccnc(Nc3ccc(CS(C)(=O)=O)cc3)n2)cc1`, for which the inhibition in test [1] is 7.2%; in [2], 14.5%; in [3], 57.9%; in test [4], 2.43%; in test [5], 5.89%; in test [6] it was 2.14%. Besides, the inhibition in test [7] was determined as 4.34%; in test [8] it was 0.53%; in test [9], 1.18%; in [10] it was 4.92%.
